PubChem BioAssay (EPA / NIEHS)
“And” between values parts separate entries of the source, which are not always exact repeats. Equal entries are not always repeated. Where a structure was tested more than once in an assay, its records may differ in their call. The source made the active and inactive calls. The calls were made as follows: active = hit-call score of the fitted dose curve at least 0.9, where 1 is the maximum; inactive = score below 0.9.

Experiments:
[1] = read-out: Cyclin D2 (CCND2), CCND2 (gene 894); experiment: LTEA_HepaRG_CCND2: Life Technologies and Expression Analysis (LTEA) Assay for Cyclin D2 (CCND2) using HepaRG (AID 2283449); details: mRNA level, 48 h; actives raise or lower the signal;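 also: CCND2 transcript measured by TaqMan qRT-PCR and normalised to three housekeeping genes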
Outline: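 HepaRG, 48 h dosing, 8-pt half-log curve from 100 uM, 0.5% DMSO; duplicate wells. Readout: CCND2 transcript by microfluidic qRT-PCR, housekeeping-normalised; bidirectional fit vs DMSO baseline.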

[2] = read-out: Cyclin Dependent Kinase Inhibitor 1A (CDKN1A), CDKN1A (gene 1026); experiment: LTEA_HepaRG_CDKN1A: Life Technologies and Expression Analysis (LTEA) Assay for Cyclin Dependent Kinase Inhibitor 1A (CDKN1A) using HepaRG (AID 2283450); details: mRNA level, 48 h; actives raise or lower the signal
Outline: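 Expression quantified by Fluidigm qRT-PCR with ACTB, GAPDH and POLR2A normalization, fitted bidirectionally against 0.5% DMSO. Cells: HepaRG, plated 48 h then treated 48 h in serum-free induction medium, top concentration 100 uM with half-log dilutions.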

[3] = read-out: Cyclin D1 (CCND1), CCND1 (gene 595); experiment: LTEA_HepaRG_CCND1: Life Technologies and Expression Analysis (LTEA) Assay for Cyclin D1 (CCND1) using HepaRG (AID 2283451); details: mRNA level, 48 h; actives raise or lower the signal;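 as to AC50: differentiated human HepaRG liver cells in serum-free induction medium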
Outline: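 Expression of CCND1 was quantified by qRT-PCR on Fluidigm arrays using ACTB, GAPDH and POLR2A as reference genes. HepaRG cultures, plated 48 h beforehand, were dosed for 48 h at up to 100 uM (half-log, 8 points) in 0.5% DMSO.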

[4] = read-out: catalase (CAT), CAT (gene 847); experiment: LTEA_HepaRG_CAT: Life Technologies and Expression Analysis (LTEA) Assay for catalase (CAT) using HepaRG (AID 2283452); details: mRNA level, 48 h; actives raise or lower the signal
Outline: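 HepaRG cells in serum-free induction medium, 0.5% DMSO vehicle, exposed 48 h in duplicate over 8 half-log concentrations from 100 uM. CAT mRNA measured by qRT-PCR, normalized to ACTB, GAPDH, POLR2A; bidirectional fit versus DMSO.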

[5] = read-out: flavin-containing dimethylaniline monooxygenases 3 (FMO3), FMO3 (gene 2328); experiment: LTEA_HepaRG_FMO3: Life Technologies and Expression Analysis (LTEA) Assay for flavin-containing dimethylaniline monooxygenases 3 (FMO3) using HepaRG (AID 2283453); details: mRNA level, 48 h; actives raise or lower the signal;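 as to AC50: differentiated human HepaRG liver cells in serum-free induction medium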
Outline: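 FMO3 transcript quantified by TaqMan qRT-PCR against three housekeeping genes after 48 h chemical exposure of HepaRG cells. Eight-point half-log series, top 100 uM, 0.5% DMSO vehicle; phenobarbital 1mM induction control; up- or down-regulation fitted.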

[6] = read-out: CFLAR gene, CFLAR (gene 8837); experiment: LTEA_HepaRG_CFLAR: Life Technologies and Expression Analysis (LTEA) Assay for CFLAR gene using HepaRG (AID 2283455); details: mRNA level, 48 h; actives raise or lower the signal
Outline: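 qRT-PCR read-out (Fluidigm/TaqMan) of CFLAR mRNA, normalized to three housekeeping genes, in differentiated human HepaRG cells after 48 h chemical exposure; 8-point half-log series from 100 uM in 0.5% DMSO; bidirectional curve fitting versus DMSO.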

[7] = read-out: Forkhead box O1 (FOXO1), FOXO1 (gene 2308); experiment: LTEA_HepaRG_FOXO1: Life Technologies and Expression Analysis (LTEA) Assay for Forkhead box O1 (FOXO1) using HepaRG (AID 2283456); details: mRNA level, 48 h; actives raise or lower the signal
Outline: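 HepaRG, 48 h exposure, 8-pt half-log series from 100 uM in 0.5% DMSO, duplicates; Fluidigm qRT-PCR mRNA, housekeeping-normalised; bidirectional fit vs DMSO baseline.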

[8] = read-out: growth arrest and DNA damage 45 (GADD45A), GADD45A (gene 1647); experiment: LTEA_HepaRG_GADD45A: Life Technologies and Expression Analysis (LTEA) Assay for growth arrest and DNA damage 45 (GADD45A) using HepaRG (AID 2283458); details: mRNA level, 48 h; actives raise or lower the signal
Outline: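 GADD45A expression was measured by TaqMan qRT-PCR against three housekeeping genes (ACTB, GAPDH, POLR2A) after 48 h treatment of HepaRG cells. Eight-point half-log series up to 100 uM in 0.5% DMSO, run in duplicate.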

[9] = read-out: Forkhead box O3 (FOXO3), FOXO3 (gene 2309); experiment: LTEA_HepaRG_FOXO3: Life Technologies and Expression Analysis (LTEA) Assay for Forkhead box O3 (FOXO3) using HepaRG (AID 2283459); details: mRNA level, 48 h; actives raise or lower the signal
Outline: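 qRT-PCR readout of FOXO3 transcript, normalized to three housekeeping genes (ACTB, GAPDH, POLR2A); gain or loss fitted against 0.5% DMSO vehicle. HepaRG cells, 48 h chemical exposure, 8-point half-log series, top 100 uM.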

[10] = read-out: ABC Transporter (ABCB1), ABCB1 (gene 5243); experiment: LTEA_HepaRG_ABCB1: Life Technologies and Expression Analysis (LTEA) Assay for ABC Transporter (ABCB1) using HepaRG (AID 2283460); details: mRNA level, 48 h; actives raise or lower the signal
Outline: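 HepaRG, 48 h exposure, 8-pt half-log series from 100 uM, 0.5% DMSO vehicle, duplicates. Readout: ABCB1 transcript by Fluidigm TaqMan qRT-PCR, housekeeping-normalized; bidirectional curve fit vs DMSO baseline.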

[11] = read-out: growth arrest and DNA damage 45 (GADD45B), GADD45B (gene 4616); experiment: LTEA_HepaRG_GADD45B: Life Technologies and Expression Analysis (LTEA) Assay for growth arrest and DNA damage 45 (GADD45B) using HepaRG (AID 2283461); details: mRNA level, 48 h; actives raise or lower the signal
Outline: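 Transcript level quantified by Fluidigm TaqMan qRT-PCR with three housekeeping genes for normalization, analyzed for up- or down-regulation against 0.5% DMSO. HepaRG cultures dosed 48 h at eight half-log concentrations up to 100 uM, duplicates.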

[12] = read-out: ABC Transporter (ABCC3), ABCC3 (gene 8714); experiment: LTEA_HepaRG_ABCC3: Life Technologies and Expression Analysis (LTEA) Assay for ABC Transporter (ABCC3) using HepaRG (AID 2283462); details: mRNA level, 48 h; actives raise or lower the signal
Outline: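 Transcript level by TaqMan qRT-PCR, normalised to three housekeeping genes, fitted in both directions relative to vehicle. Chemicals tested in duplicate at eight half-log concentrations up to 100 uM for 48 h on HepaRG cells (0.5% DMSO).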

[13] = read-out: ABC Transporter (ABCB11), ABCB11 (gene 8647); experiment: LTEA_HepaRG_ABCB11: Life Technologies and Expression Analysis (LTEA) Assay for ABC Transporter (ABCB11) using HepaRG (AID 2283463); details: mRNA level, 48 h; actives raise or lower the signal
Outline: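 HepaRG, 48 h exposure, 8-pt half-log CRC top 100 uM, 0.5% DMSO vehicle, duplicates. Readout: TaqMan qRT-PCR of ABCB11 mRNA, housekeeping-normalized (ACTB/GAPDH/POLR2A). Bidirectional fit vs DMSO baseline.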

[14] = read-out: ABC Transporter (ABCC2), ABCC2 (gene 1244); experiment: LTEA_HepaRG_ABCC2: Life Technologies and Expression Analysis (LTEA) Assay for ABC Transporter (ABCC2) using HepaRG (AID 2283464); details: mRNA level, 48 h; actives raise or lower the signal
Outline: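 Endpoint is ABCC2 transcript level from qRT-PCR, normalized to three housekeeping genes and fitted bidirectionally relative to DMSO. Human HepaRG cells received test chemical for 48 h at up to 100 uM (8 points, half-log steps, 0.5% DMSO), duplicate wells.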

[15] = read-out: Broad substrate specificity ATP-binding cassette transporter ABCG2 (Homo sapiens) (UniProt Q9UNQ0); experiment: LTEA_HepaRG_ABCG2: Life Technologies and Expression Analysis (LTEA) Assay for ABC Transporter (ABCG2) using HepaRG (AID 2283465); details: mRNA level, 48 h; actives raise or lower the signal
Outline: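 HepaRG, 48 h exposure, 8-pt half-log series from 100 uM, 0.5% DMSO vehicle, duplicates. Readout: ABCG2 transcript by qRT-PCR (Fluidigm array), housekeeping-normalized; bidirectional curve fit relative to DMSO baseline.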

[16] = read-out: ATP-citrate lyase (ACLY), ACLY (gene 47); experiment: LTEA_HepaRG_ACLY: Life Technologies and Expression Analysis (LTEA) Assay for ATP-citrate lyase (ACLY) using HepaRG (AID 2283466); details: mRNA level, 48 h; actives raise or lower the signal
Outline: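 qRT-PCR readout of ACLY transcript after 48 h chemical treatment of HepaRG cells; expression normalized to three housekeeping genes. Eight-point half-log series, highest 100 uM, 0.5% DMSO vehicle. Gain or loss fitted against DMSO baseline.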

[17] = read-out: Peroxisomal acyl-coenzyme A oxidase 1 (ACOX1) gene, ACOX1 (gene 51); experiment: LTEA_HepaRG_ACOX1: Life Technologies and Expression Analysis (LTEA) Assay for Peroxisomal acyl-coenzyme A oxidase 1 (ACOX1) gene using HepaRG (AID 2283467); details: mRNA level, 48 h; actives raise or lower the signal
Outline: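 HepaRG, 48 h chemical exposure, 8-pt half-log series from 100 uM top, 0.5% DMSO vehicle, duplicates. Readout: ACOX1 mRNA by Fluidigm qRT-PCR, housekeeping-normalized; bidirectional fit vs DMSO baseline.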

[18] = read-out: Alkaline Phosphatase, Placental (ALPP) gene, ALPP (gene 250); experiment: LTEA_HepaRG_ALPP: Life Technologies and Expression Analysis (LTEA) Assay for Alkaline Phosphatase, Placental (ALPP) gene using HepaRG (AID 2283468); details: mRNA level, 48 h; actives raise or lower the signal;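 as to AC50: differentiated human HepaRG liver cells in serum-free induction medium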
Outline: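 ALPP transcript level, measured by qRT-PCR and normalized to three housekeeping genes (ACTB, GAPDH, POLR2A), after 48 h dosing of differentiated HepaRG in serum-free induction medium. Top concentration 100 uM with half-log dilutions (8 points, 0.5% DMSO, duplicates); bidirectional fitting relative to DMSO.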

[19] = read-out: Cytochrome P450 (CYP1A1), CYP1A1 (gene 1543); experiment: LTEA_HepaRG_CYP1A1: Life Technologies and Expression Analysis (LTEA) Assay for Cytochrome P450 (CYP1A1) using HepaRG (AID 2283454); details: mRNA level, 48 h; actives raise or lower the signal
Outline: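 CYP1A1 transcript levels measured by Fluidigm qRT-PCR against three housekeeping genes, 48 h after chemical dosing of human HepaRG cells (highest concentration 100 uM, half-log steps, 0.5% DMSO vehicle). Gain or loss of signal fitted relative to DMSO.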

[20] = CEETOX_H295R_TESTO: CeeTox H295R High-throughput Steroidogenesis Assay for Testosterone (TESTO) (AID 2283457); details: actives raise or lower the signal
Outline: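 Testosterone secreted into the medium over 48 h by H295R cells (maximum passage 10) was quantified by LC-MS/MS after MTBE extraction. Fitted in both directions against DMSO, with concentrations diluted until MTT viability was ≥70%.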

Measured: AC50

Chain of Broad substrate specificity ATP-binding cassette transporter ABCG2 (Homo sapiens) (Q9UNQ0 whole entry, looked up): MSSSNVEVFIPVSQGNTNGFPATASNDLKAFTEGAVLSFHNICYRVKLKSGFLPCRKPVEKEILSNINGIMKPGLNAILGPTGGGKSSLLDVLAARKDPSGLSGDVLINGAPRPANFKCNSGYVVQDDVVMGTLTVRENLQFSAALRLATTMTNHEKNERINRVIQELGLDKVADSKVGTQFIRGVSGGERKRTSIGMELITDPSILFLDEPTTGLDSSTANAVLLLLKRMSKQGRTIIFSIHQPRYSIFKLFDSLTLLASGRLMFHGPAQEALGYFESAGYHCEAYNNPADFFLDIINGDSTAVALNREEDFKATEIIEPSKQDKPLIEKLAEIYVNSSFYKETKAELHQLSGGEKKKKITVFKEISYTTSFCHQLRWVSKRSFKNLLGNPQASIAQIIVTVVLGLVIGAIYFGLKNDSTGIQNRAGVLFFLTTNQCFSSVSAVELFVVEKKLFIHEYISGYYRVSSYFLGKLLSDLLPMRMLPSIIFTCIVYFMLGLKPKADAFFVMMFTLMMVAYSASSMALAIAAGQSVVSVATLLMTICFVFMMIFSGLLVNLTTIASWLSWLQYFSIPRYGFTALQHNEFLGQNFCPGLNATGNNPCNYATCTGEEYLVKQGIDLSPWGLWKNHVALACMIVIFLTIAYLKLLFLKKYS

COC(=O)c1ccccc1C(=O)OC
not listed: [19] | [20]
inactive: all other assays above

Cc1cc(Cl)ccc1OCC(=O)O
active: [19] 50 µM | [13] 50 µM | [17] 34.3 µM
not listed: [5]
inactive: all other assays above

CS/C(C)=N/OC(=O)N(C)SN(C)C(=O)O/N=C(\C)SC
active: [13] 33.6 µM
not listed: [20]
inactive: all other assays above

CCCN(CCC)c1c([N+](=O)[O-])cc(S(N)(=O)=O)cc1[N+](=O)[O-]
inactive: [1] | [2] | [3] | [6] | [7] | [8] | [9] | [11] | [13] | [15] | [16] | [17] | [18]
active: [2] 96.1 µM | [3] 91.3 µM and 79.8 µM | [4] 93.6 µM and 50 µM and 77.6 µM | [5] 95.4 µM and 77.8 µM and 76.4 µM | [6] 75.8 µM and 76.8 µM | [7] 90.2 µM | [8] 85.9 µM | [9] 93.9 µM and 76.9 µM | [10] 89.8 µM and 84.8 µM and 82.3 µM | [11] 93.5 µM and 93.2 µM | [12] 93.6 µM and 74.3 µM and 90.4 µM | [13] 82 µM | [14] 92.1 µM and 82.3 µM and 84.7 µM | [15] 15.8 µM | [16] 94.3 µM | [17] 77.5 µM

Cc1ccc(-c2c(Cl)nc(C#N)n2S(=O)(=O)N(C)C)cc1
inactive: [2] | [3] | [10] | [15]
active: [1] 0.00629 µM | [4] 7.28 µM | [5] 19.5 µM | [6] 7.21 µM | [7] 50 µM | [8] 22.5 µM | [9] 3.64 µM | [11] 8.98 µM | [12] 7.3 µM | [13] 36.4 µM | [14] 4.39 µM | [16] 50 µM | [17] 4.39 µM | [18] 50 µM
